GDH-TPI counter = GDH-TPI coupling enzyme inhibitors, primary screen, artefact control for M. tuberculosis FBA inhibitor project, biochemical, absorbance, full deck; GDH-TPI coupled enzyme counterscreen, NADH absorbance; inhibition, % at 4.8 µM; 360,000 tested, 1.2% active; in the data active means inhibition above about 30%;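 further: 0% = DMSO wells and 100% = wells lacking the enzyme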
PrPC surface inh = inhibitors of human cell surface prion protein PrPC, primary screen, cell-based, TR-FRET; inhibition, % at 13.8 µM; AID 720596, 2013; 370,000 tested, 0.43% active; Major prion protein (Homo sapiens), P04156; TR-FRET read-out; in the data active means inhibition above about 24%; further: 0% = median of the test wells and 100% = reference compound wells
PfHsp40 rescue = rescue of yeast from PfHsp40 toxicity, primary screen, S. cerevisiae, ATP luminescence. S. cerevisiae expressing PfHsp40, growth rescue. growth rescue, % at 12.5 µM. 340,000 tested, 0.68% active; in the data active means growth rescue above about 28%, passing the limit was not always enough; inconclusive means no clear call, values can overlap the other calls;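 further: yeast W303a lacking pdr1 and pdr3 grown in galactose medium; growth measured after three days at 30 °C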
BJeLR viability = MLPCN primary cell-based screen for lethality selective to Ras in HRASV12 cells. BJeLR (HRASV12) viability, CellTiter-Glo ATP luminescence, 48 h. 300,000 tested, 0.17% active. inhibition, % (concentration not given with the values); in the data active means inhibition above about 50%; inconclusive means no clear call, values can overlap the other calls
PrP UTR inh = inhibition of PrP 5' UTR reporter expression. 340,000 tested, 0.35% active. cell-based PrP 5' UTR mRNA reporter, plate reader. inhibition, % (no concentration beside the values); in the data active means inhibition above about 52%; further: 0 = median of the neutral control wells
FBA Mtb inh = Mtb FBA enzyme inhibitors, primary screen, biochemical, fluorescence, strain H37Rv; Fructose-bisphosphate aldolase (Mycobacterium tuberculosis (strain ATCC 25618 / H37Rv)), …; purified M. tuberculosis FBA, fluorescence read-out; inhibition, % at 1 µM; 360,000 tested, 2.3% active; AID 588726, 2011; in the data active means inhibition above about 27%;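 further: 0% = vehicle and 100% = reference inhibitor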
Target sequence (P9WQA3 whole entry, looked up): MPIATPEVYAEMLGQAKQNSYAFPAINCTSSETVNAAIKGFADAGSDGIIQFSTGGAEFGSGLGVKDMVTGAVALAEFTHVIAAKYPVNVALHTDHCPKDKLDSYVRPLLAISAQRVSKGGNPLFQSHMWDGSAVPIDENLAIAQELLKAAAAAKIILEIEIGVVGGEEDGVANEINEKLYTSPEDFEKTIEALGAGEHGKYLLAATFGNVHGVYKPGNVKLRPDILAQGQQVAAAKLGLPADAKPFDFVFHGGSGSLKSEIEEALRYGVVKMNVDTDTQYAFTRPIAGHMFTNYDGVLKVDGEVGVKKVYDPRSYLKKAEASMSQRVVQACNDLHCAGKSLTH
PrP UTR cherry = prion 5' UTR mRNA inhibition, cherry-pick retest. shares compounds with PrP UTR inh. inhibition, % at 2.5 µM. 1,100 tested, 48% active. cell-based prion protein 5' UTR reporter, plate reader; in the data active means inhibition above about 54%; inconclusive means no clear call, values can overlap the other calls
The depositor's hits bear a star; ? = inconclusive; nt = not tested or not shown. Sampled rows, rich in hits. Any-hit rate of the full collection: about 4.5%.

SMILES | GDH-TPI counter | PrPC surface inh | PfHsp40 rescue | BJeLR viability | PrP UTR inh | FBA Mtb inh | PrP UTR cherry
Cc1ccc(S(=O)(=O)N2CCN(C(=O)COC(=O)CCCOc3ccccc3)CC2)c(C)c1 | -6.1 | -2.6 | 1.4 | nt | -2.8 | -2.8 | nt
CCOc1ccc(NC(=O)c2cc(S(=O)(=O)N3CCOCC3)cn2C)cc1 | -2.7 | 9.8 | 0.0 | -4.7 | 50.7* | 3.4 | 27.6
Cc1ccc(N/C(N)=N/c2nc3c(c(=O)[nH]2)CCCC3)c(C)c1 | 4.9 | -1.0 | 0.6 | 2.6 | -25.7 | 2.3 | nt
CC1CCCN(c2ncnc3c2cnn3-c2ccc(Cl)cc2)C1 (stereo not given) | -16.6 | -3.3 | -0.7 | 0.6 | 87.8* | 2.7 | 84.5*
O=C(Nc1cccc2ncccc12)c1cccnc1 | 6.9 | -0.7 | -1.8 | -10.5 | 73.5* | 0.1 | 0.5
CCN(CC)S(=O)(=O)c1ccc(C(=O)NCCc2ccccn2)cc1 | -0.6 | 6.3 | -0.7 | -13.4 | 78.3* | 1.9 | -13.9
CCNC(=S)N(CCCN(CC)CC)Cc1cc2cc3c(cc2[nH]c1=O)OCO3 | 21.5 | -2.6 | -2.0 | -2.5 | -12.7 | 24.3 | nt
CCCN1CCS(=O)(=O)N(Cc2cn(Cc3ccc(OC)cc3)nn2)C(C(=O)OC)C1 (stereo not given) | nt | -0.1 | nt | nt | nt | nt | nt
COc1cc(-c2noc(C)c2/C=C/c2cccc([N+](=O)[O-])c2)cc(OC)c1OC | 13.2 | 9.4 | -0.5 | 15.4 | 57.7* | 1.7 | 70.9*
Cc1ccc(C(=O)CN2C(=O)c3ccccc3S2(=O)=O)cc1 | 4.8 | -6.4 | 0.5 | 0.2 | 65.5* | 2.8 | 74.1*
COc1ccc(/C=C2\SC(N)=NC2=O)cc1 | 30.0 | -9.3 | 1.0 | -0.4 | -8.6 | 1.4 | nt
COc1ccc(C(C)=O)cc1CSc1nc2cc(Cl)ccc2o1 | 7.6 | 6.4 | 0.4 | -0.5 | 57.2* | 3.4 | -62.3
CN(C)S(=O)(=O)c1cccc(C(=O)N/N=C\c2ccccc2)c1 | nt | 0.3 | nt | nt | nt | nt | nt
COc1ccc2nc(C)cc(N3CCC(C(N)=O)CC3)c2c1 | 14.5 | -0.2 | -0.7 | -5.8 | 1.6 | 2.8 | nt
Cc1ccc(C(=O)Nc2ccc3ncccc3c2)cc1 | -0.4 | -0.8 | -1.5 | 14.5 | 55.6* | 8.5 | 31.3
CC(OC(=O)c1cccc(-n2cnnn2)c1)C(=O)N(C)c1ccccc1 (stereo not given) | 3.7 | 4.8 | 0.0 | -8.2 | 2.1 | -0.5 | nt
CCN(CC)c1ccc(C=NNC(=O)Cc2cc(=O)[nH][nH]2)c(O)c1 | nt | -8.3 | nt | nt | nt | nt | nt
CC1=C2NC(N)=[N+](Cc3ccc4c(c3)OCO4)CC2n2c(=O)n(-c3ccccc3)c(=O)n2C1 (stereo not given) | nt | -2.5 | nt | nt | nt | nt | nt
N=c1c2c(-c3ccccc3)c(-c3ccccc3)n(Cc3ccccc3)c2ncn1C1CCOCC1 | nt | -13.9 | nt | nt | nt | nt | nt
N=C(N)SCP(=O)(c1ccccc1)c1ccccc1 | 5.4 | 3.4 | 1.6 | -9.6 | 63.6* | 3.5 | 3.3
Cc1cc(C)cc(N(CC(=O)N2CCn3c2nc2ccccc23)S(=O)(=O)c2c(C)noc2C)c1 | 9.1 | 4.6 | 0.0 | -1.8 | 67.2* | 5.5 | -3.0
Cc1c(C(=O)N/N=C/c2ccc(Cl)cc2)[nH]c2ccc(Cl)cc12 | 19.2 | 4.7 | -0.3 | 7.0 | 61.2* | -0.9 | 78.2*
O=C(Nc1c(-c2cccs2)nc2ccccn12)c1ccccc1F | 14.6 | 1.8 | -0.5 | -5.9 | 82.1* | 0.9 | -25.2
CN(CCc1ccccc1)C(=O)c1ccc2c(c1)ncn2C1CCCCC1 | nt | -2.4 | nt | nt | nt | nt | nt
O=C(NCc1ccco1)c1ccc2c(c1)N(Cc1ccccc1)C(=O)CS2=O (stereo not given) | -15.8 | 3.9 | 0.4 | 1.4 | 60.8* | -0.8 | 15.4
SMILES | GDH-TPI counter | PrPC surface inh | PfHsp40 rescue | BJeLR viability | PrP UTR inh | FBA Mtb inh | PrP UTR cherry
CC1CCCCN1CCCNC(=O)c1cc(Br)c(Br)[nH]1 (stereo not given) | -4.9 | -10.0 | 0.0 | 1.4 | 81.6* | 1.1 | 6.1
O=C(CC1Oc2ccccc2NC1=O)NCCCN1CCN(C2CCCCC2)CC1 (stereo not given) | 2.4 | 7.6 | 0.2 | 3.9 | 69.9* | 7.3 | -12.2
COc1ccccc1[C@H]1C(c2cccc(Cl)c2)=NN(c2ccccc2)[C@@H]1CO | 9.1 | nt | 1.1 | nt | 71.6* | 46.3* | -5.1
COc1ccccc1C1CC(=O)Oc2cc(OC)c(OC)c(OC)c21 (stereo not given) | 7.3 | 1.3 | -0.8 | nt | 92.0* | -0.5 | -11.7
COc1ccc(-c2ccc3oc(-c4ccc(OC)cc4)c(-c4ccc(OC)cc4)c3c2)cc1 | 10.3 | 4.8 | 0.1 | -0.1 | -22.1 | -1.8 | nt
CN1CCN(CCCNC(=O)c2ccc(/C=C3\Sc4ccccc4N(Cc4ccc(F)cc4)C3=O)cc2)CC1 | 0.5 | -21.2 | 0.1 | -3.6 | -0.4 | 9.2 | nt
COc1ccc(Cn2ccc3ccc(-c4ccc5ccn(Cc6ccc(F)cc6)c5c4)cc32)cc1 | nt | 8.9 | nt | nt | nt | nt | nt
COc1ccc(CN(C)CC(=O)Nc2ccccc2C(F)(F)F)c(OC)c1 | -5.2 | 0.6 | -0.7 | -1.4 | -36.3 | -3.4 | nt
CC(C)(C)OC(=O)N1CCc2onc(-c3ccc(-n4cc(C5=CCCCC5)nn4)cc3)c2C1=O | nt | -5.3 | nt | nt | nt | nt | nt
CC[C@@H](C)[C@H](NC(=O)Cc1c(C)c2c(cc(C)c3c(C)c(C)oc32)oc1=O)C(=O)O | 9.9 | -4.3 | 1.8 | 1.0 | -16.5 | 26.6 | nt
Cc1cc(C(=O)COC(=O)c2ccccc2O)c(C)n1CC1CCCO1 (stereo not given) | 10.8 | 7.5 | -0.6 | nt | 88.9* | -0.8 | 90.0*
CCC1(O)C(=O)OCc2c1cc1n(c2=O)Cc2cc3c(N)cccc3nc2-1 (stereo not given) | 26.7 | -7.8 | -1.0 | nt | 52.8* | -0.8 | 90.3*
COc1cccc(CNC(=O)COC(=O)c2cc([N+](=O)[O-])ccc2N2CCCC2)c1 | 15.2 | -12.8 | 0.5 | nt | 83.7* | -6.7 | 1.3
CCOC(=O)c1c(SCCN2CCCC2)n(-c2ccccc2)c(=S)n(-c2ccccc2)c1=O | 9.6 | -9.7 | 0.6 | nt | 65.1* | 3.5 | 21.2
COc1ccc(CCNC(=O)COc2ccc(C)nc2[N+](=O)[O-])cc1OC | 0.6 | -13.7 | -0.4 | 0.9 | -26.0 | -7.8 | nt
COc1ccc(CN2CCSCC2)c(C)c1C | 1.9 | -4.2 | -0.1 | 4.5 | -14.3 | 4.5 | nt
Cc1nc2ccccc2c(=O)n1-c1ccc(Cl)cc1[N+](=O)[O-] | -2.9 | -21.5 | -2.8 | -2.5 | 80.3* | -2.8 | -10.1
CCC(=O)c1cc2c(C)cc(=O)oc2c(C)c1O | 6.5 | -1.0 | 0.3 | 6.1 | -8.7 | 2.9 | nt
C=CCN1C(=O)[C@@H](CC(=O)NCCC(C)C)[C@]2(C(=O)OCC)CCCCC/C=C/12 | nt | -4.7 | nt | nt | nt | nt | nt
